Assay outcomes as filed in PubChem.
Beta2AR agonist: agonists of human beta-2 adrenergic receptor inducing internalization; Am2.2-beta2AR cells, FAP receptor internalization, flow cytometry; P07550; 340,000 compounds, 0.43% hits; response, % (concentration not given with the values);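 active = response above a set limit, near 3 SD of response in nonfluorescent compounds, cut at about 42% in these data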
NTR1 agonist: activates human neurotensin receptor 1 | P30989 | NTR1-U2OS beta-arrestin-GFP spot imaging, agonist mode | activation, % at 20 µM | 330,000 compounds, 0.17% hits;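 active = activation at or above 40% of the spot to cytoplasm intensity ratio, with at least 20 cells analyzed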;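 also: 0% = DMSO without peptide and 100% = 100 nM NTR1 peptide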
ABHD5 PLIN5 PPI: inhibitors of human ABHD5-perilipin-5 interaction. AID 602281. inhibition, % at 4 µM. 360,000 compounds, 0.78% hits. Split G. princeps luciferase complementation, luminescence, 4 h. Q00G26+Q8WTS1;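 active = inhibition above the mean inhibition across every tested compound plus 3 SD, cut at about 22% in these data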;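 also: 0% = DMSO only wells and the 100% control is not disclosed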
NOD2-RIPK2 inh: blocks binding of human NOD2 to RIPK2; AID 624267; 360,000 compounds, 0.38% hits; CHO BLA complementation NOD2-RIPK2, CCF4 ratio; inhibition, % at 4.98 µM; in the data active = inhibition above about 21%;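 also: 0% = vehicle only and 100% = reference blocker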
TLR4 MyD88 comp: inhibitors of human TLR4-MyD88 binding; O00206+Q99836; inhibition, % at 8.4 µM; HeLa CL3-4 TLR4/MyD88 BLA complementation, FRET ratio; 200,000 compounds, 0.18% hits; in the data active = inhibition above about 25%;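 also: 0% = vehicle and 100% = reference inhibitor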
TLR9-MyD88 block: blocks human TLR9 binding to MyD88. Q9NR96+Q99836. CHO BLA complementation TLR9-MyD88, CCF4 FRET ratio. inhibition, % at 4.98 µM. 340,000 compounds, 0.21% hits. AID 504734;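 active = inhibition above the mean over all tested compounds plus 3 SD, cut at about 21% in these data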;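 also: 0% = DMSO only wells and 100% = clavulanate BLA inhibitor control wells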
Target sequence (Q99836 whole entry, looked up): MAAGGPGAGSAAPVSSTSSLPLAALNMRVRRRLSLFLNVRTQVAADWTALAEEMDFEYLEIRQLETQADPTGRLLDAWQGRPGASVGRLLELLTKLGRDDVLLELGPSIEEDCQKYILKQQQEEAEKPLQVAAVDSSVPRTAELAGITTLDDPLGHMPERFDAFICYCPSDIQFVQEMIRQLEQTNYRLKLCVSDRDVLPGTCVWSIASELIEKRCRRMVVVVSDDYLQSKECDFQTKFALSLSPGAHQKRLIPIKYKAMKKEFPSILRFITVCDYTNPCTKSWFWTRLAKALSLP
Target sequence (Q9NR96 whole entry, looked up): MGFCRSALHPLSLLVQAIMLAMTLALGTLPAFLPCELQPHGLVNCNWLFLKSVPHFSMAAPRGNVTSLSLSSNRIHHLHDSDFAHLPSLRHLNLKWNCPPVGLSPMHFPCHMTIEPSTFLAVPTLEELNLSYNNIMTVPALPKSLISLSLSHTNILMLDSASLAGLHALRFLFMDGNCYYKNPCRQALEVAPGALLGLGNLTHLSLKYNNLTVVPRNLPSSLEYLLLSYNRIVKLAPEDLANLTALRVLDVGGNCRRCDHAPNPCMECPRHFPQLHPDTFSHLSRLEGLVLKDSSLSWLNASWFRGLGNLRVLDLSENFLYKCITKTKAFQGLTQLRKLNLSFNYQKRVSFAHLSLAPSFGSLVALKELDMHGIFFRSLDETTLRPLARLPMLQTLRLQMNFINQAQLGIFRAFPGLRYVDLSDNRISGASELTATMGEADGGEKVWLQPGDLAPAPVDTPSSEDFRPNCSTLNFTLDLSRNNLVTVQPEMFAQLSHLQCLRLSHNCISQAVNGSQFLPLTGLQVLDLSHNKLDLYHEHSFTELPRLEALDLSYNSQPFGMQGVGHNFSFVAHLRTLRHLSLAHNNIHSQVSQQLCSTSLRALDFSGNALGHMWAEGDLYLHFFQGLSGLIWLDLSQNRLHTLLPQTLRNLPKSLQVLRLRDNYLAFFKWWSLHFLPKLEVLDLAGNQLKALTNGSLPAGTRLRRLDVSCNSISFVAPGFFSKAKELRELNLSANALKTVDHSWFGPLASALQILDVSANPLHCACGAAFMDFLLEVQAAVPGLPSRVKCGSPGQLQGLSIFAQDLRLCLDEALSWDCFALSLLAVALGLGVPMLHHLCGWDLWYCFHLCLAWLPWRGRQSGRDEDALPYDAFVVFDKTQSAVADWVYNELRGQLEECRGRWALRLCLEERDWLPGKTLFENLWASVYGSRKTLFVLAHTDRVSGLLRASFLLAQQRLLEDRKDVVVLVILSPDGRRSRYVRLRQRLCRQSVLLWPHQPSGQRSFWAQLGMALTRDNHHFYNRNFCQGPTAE
ABHD5-PLIN5 conf: ABHD5-PLIN5 interaction inhibition, confirmed. 2,200 compounds, 67% hits. inhibition, % at 4 µM. AID 651612. biochemical ABHD5-PLIN5 interaction, luminescence. shares compounds with ABHD5 PLIN5 PPI; in the data active = inhibition above about 23%;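 also: 0% = DMSO vehicle wells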
HNF4 split-luc: active in HNF4 split-luciferase counter-screen for ABHD5-PLIN5 inhibitors; shares compounds with ABHD5 PLIN5 PPI; HNF4 dimerization, luminescence, biochemical; inhibition, % at 4 µM; 2,200 compounds, 77% hits; AID 651674;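 active = mean inhibition across replicate wells exceeding the computed hit threshold, cut at about 13% in these data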;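 also: light from luciferase halves that rejoin when HNF4 fusion proteins dimerize; 0% = DMSO only wells and the 100% control is not given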
* hit, by the source's call; . = not tested or not shown. The list is not random: actives were taken first. Their share in the collection is about 1.5%.

SMILES	Beta2AR agonist	NTR1 agonist	ABHD5 PLIN5 PPI	NOD2-RIPK2 inh	TLR4 MyD88 comp	TLR9-MyD88 block	ABHD5-PLIN5 conf	HNF4 split-luc
O=C1CCCC2=C1C(c1ccccc1)C1C(=O)c3ccccc3C1=N2 (centres undefined)	-11.5	-1.5	9.2	-5.7	-7.7	-3.7	.	.
Cc1ccc(C(=O)Nc2ccccc2C(=O)N2CCCCC2C)cc1 (centres undefined)	-2.7	-1.2	106.5*	-10.1	.	-5.0	-1.1	5.3
COc1cccc(C(C(=O)NCc2ccccc2)N2CCN(c3ccccc3F)CC2)c1OC (centres undefined)	.	.	0.9	7.4	.	.	.	.
NC(=O)c1ccc(-n2c(CCC(=O)O)ccc2-c2cccs2)cc1	2.1	0.8	31.2*	-9.8	-21.4	12.3	0.5	40.2*
CN(C)S(=O)(=O)c1ccc2c(c1)C(=NO)c1cc(S(=O)(=O)N(C)C)ccc1-2	-1.4	1.4	1.4	-1.6	.	-0.8	.	.
Cc1cc(C)c2nc(N(CCCN(C)C)C(=O)c3ccc4c(c3)OCCO4)sc2c1	18.8	4.5	26.8*	5.7	.	2.3	19.1	3.5
CCCCn1nnnc1C1(C)CCC(=O)N1CC(F)(F)F (centres undefined)	.	.	5.1	-17.4	.	.	.	.
COc1cc(C(C[N+](=O)[O-])c2c(C)[nH]c3ccccc23)ccc1O (centres undefined)	8.0	-0.7	1.6	-12.7	-2.2	2.8	.	.
COc1cc(C(C[N+](=O)[O-])c2c(N)n(C)c(=O)n(C)c2=O)ccc1O (centres undefined)	11.5	2.4	44.8*	-5.4	-5.2	-13.3	36.9*	55.2*
Cc1ccc2c(c1)C(=O)C(=O)N2Cc1ccc(C(F)(F)F)cc1	28.2	10.1	41.6*	14.1	.	0.1	35.6*	39.7*
CCCS(=O)(=O)c1ncc(Cl)c(C(=O)Nc2ccc(S(=O)(=O)Nc3ncccn3)cc2)n1	-3.6	-1.0	32.8*	-6.3	.	-6.5	71.1*	86.0*
COC(=O)c1ccccc1NC(=O)CCCOc1cc(=O)n(C)c2ccccc12	.	.	1.6	13.6	.	.	.	.
CC(/C=C/c1ccco1)=N\NC(=O)c1cccc(Cl)c1	12.1	3.6	3.0	3.6	-8.4	16.1	.	.
Nc1nc2c(ncn2[C@@H]2O[C@H](CNCc3ccccc3)[C@@H](O)[C@H]2O)c(=O)[nH]1	.	.	-1.1	-1.5	.	.	.	.
O=C1CC(Sc2nnc(-c3ccccc3)o2)C(=O)N1c1ccccc1 (centres undefined)	1.8	1.4	13.1	4.0	-21.2	-5.5	.	.
Cc1cc(C)c2sc(N(CCCN(C)C)C(=O)c3ccc(Br)s3)nc2c1	37.5	7.9	23.3*	-7.6	4.8	-6.8	16.7	8.9
Nc1sccc1C(=O)N1CCN(c2ccccc2)CC1	.	.	29.9*	2.3	.	.	1.1	42.3*
Cc1ccc(S(=O)(=O)c2c(N)n(Cc3ccco3)c3nc4ccccc4nc23)cc1C	-6.7	-5.9	28.2*	2.6	-3.6	9.6	52.0*	48.2*
Cc1ccc2nc(C(C)(C)C)c(Cc3ccsc3)n2c1	.	.	40.4*	0.1	.	.	54.5*	47.6*
O=S(=O)(Nc1ccc(Br)cc1)c1cccc2nonc12	7.4	-0.7	1.5	-4.9	.	-6.0	.	.
Cc1cc(C)cc(Cn2cc(CN3CC(N4CCN(Cc5ccccc5F)CC4)CS3(=O)=O)nn2)c1 (centres undefined)	.	.	0.3	-4.0	.	.	.	.
C#CCOCCOCCOCCNc1nc(N2CCN(C(=O)CCCCCCCCCCNC(=O)[C@@H](CCC(=O)O)n3cc(CCCCCN)nn3)CC2)nc(N2CCN(C(=O)CCCCCCCCCCNC(=O)[C@H](CO)n3cc(CCCCCN)nn3)CC2)n1	9.2	0.5	35.9*	-11.6	.	4.8	8.7	2.2
